# Bioassay records deposited in PubChem by several laboratories.
# Compounds with a hit are over-represented: about 3.2% of the library has one in this group of screens.
# CHT inh: inhibitors of human choline transporter CHT; Q9GZV3; CHT-expressing cells, membrane potential dye, choline response; stronger effect = lower value; B-score at 10 µM; 310,000 compounds, 0.86% hits;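 active means B-score over 3 SD under the library average, and starting fluorescence ratio not unusually high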;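 further: choline stimulus applied at its EC90 after an EC20 pre-addition; B-score computed on integrated fluorescence ratio after choline addition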
# ANO1 block: blocks the mouse calcium-activated chloride channel TMEM16A. HEK293 TMEM16A/YFP iodide influx fluorescence, ionomycin. 310,000 compounds, 1.2% hits. Q8BHY3. normalized B-score (activity score, 25-100; higher = stronger inhibition) at 10 µM;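 active means ratio plate-corrected score three or more library SD toward inhibition, starting fluorescence score within five deviations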;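 further: score derived from kinetic fluorescence span divided by baseline fluorescence per well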
# Rce1 inhib: yeast Ras-converting enzyme inhibition; Q03530; calls only; yeast membranes, quenched prenylated peptide cleavage fluorescence; 290,000 compounds, 0.27% hits;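 active means fall in fluorescence gain of 50% or more versus controls, with final raw signal at or below 3038400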
# TMEM16A act: activators or potentiators of mouse TMEM16A chloride channel; AID 623877; 340,000 compounds, 0.3% hits; B-score at 10 µM; HEK293 TMEM16A/YFP-H148Q/I152L, iodide quench fluorescence; stronger effect = lower value;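 active means fluorescence-ratio B-score plate-corrected deviation score at least 3 library SD below zero, with starting fluorescence score within 5 deviations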;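 further: channel opened by trigger with iodide after compound preincubation; score built on the fluorescence ratio of max minus min over baseline; more negative score means more quench and so TMEM16A activation or potentiation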
# Kir21 inh: Kir2.1 (mouse) channel inhibition | AID 1672 | HEK293-Kir2.1, FluxOR thallium flux fluorescence; stronger effect = lower value | P35561 | B-score at 10 µM | 310,000 compounds, 0.85% hits;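 active means fluorescence ratio B-score at or below minus 3 SD of library scores, with starting-brightness B-score within 2 SD, cut at about -4.2 in these data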;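 further: channel flux triggered by added potassium and thallium sulfate stimulus; B-score of peak minus minimum fluorescence over baseline after thallium stimulus; more negative B-score means stronger Kir2.1 block with less thallium influx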
# Target sequence (P35561 whole entry, looked up): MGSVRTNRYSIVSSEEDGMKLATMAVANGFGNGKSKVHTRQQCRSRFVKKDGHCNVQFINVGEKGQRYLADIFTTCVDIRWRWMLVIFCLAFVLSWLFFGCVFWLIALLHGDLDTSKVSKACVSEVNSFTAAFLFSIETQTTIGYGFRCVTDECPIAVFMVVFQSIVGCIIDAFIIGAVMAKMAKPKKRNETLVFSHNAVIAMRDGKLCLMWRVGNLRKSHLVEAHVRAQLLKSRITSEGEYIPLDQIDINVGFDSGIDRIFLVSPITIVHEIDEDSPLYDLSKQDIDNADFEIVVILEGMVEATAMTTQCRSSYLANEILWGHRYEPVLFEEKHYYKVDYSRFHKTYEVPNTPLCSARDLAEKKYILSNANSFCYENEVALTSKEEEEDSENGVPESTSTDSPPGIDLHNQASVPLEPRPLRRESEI
# CHT allo act: human CHT allosteric activation; B-score at 10 µM; Q9GZV3; 310,000 compounds, 0.49% hits; CHT-expressing cells, membrane potential dye, choline EC20; stronger effect = higher value; LV-AA mutant CHT in HEK293 cells;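 active means initial fluorescence not abnormally high and integrated response B-score, plate-corrected, over 3 SD above library mean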
# TMEM16A reconf: reconfirmed blocker of mouse TMEM16A calcium-activated chloride channel; shares compounds with ANO1 block; HEK293 TMEM16A/YFP-H148Q, iodide quench fluorescence; ionomycin added to raise cell calcium; inhibition, % at 10 µM; 2,300 compounds, 39% hits;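 active means mean duplicate percent inhibition, scaled so buffer wells are 0 and the reference blocker 100, over three buffer SD above buffer mean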
# HEK293 Ca mobil: calcium mobilization counter-screen hit for TMEM16A inhibitor series | TMEM16A/YFP HEK293, Fluo4 calcium mobilization | calcium response (% of ionomycin), % at 10 µM | 2,300 compounds, 2% hits | shares compounds with ANO1 block | AID 652231;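 active means duplicate-averaged calcium signal over 20% of the ionomycin maximum, relative to buffer baseline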;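 further: each well's signal is peak minus trough fluorescence divided by its pre-addition baseline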
# Parental YFP cnt: acts in parental YFP-HEK293 cells lacking TMEM16A, counter-screen | iodide YFP quench, ionomycin | YFP ratio F(max-min)/F0 at 10 µM | shares compounds with ANO1 block | 2,300 tested, under 10 active | AID 652233;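 active means yellow fluorescent protein signal ratio exceeding the buffer control mean by over 5 SD of those controls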;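 further: ratio is mean of duplicate wells from kinetic YFP trace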
# ClC-1 inh: selectivity of TMEM16A inhibitors: inhibition of rat ClC-1 chloride channel; shares compounds with ANO1 block; CHO ClC-1-YFP, iodide influx fluorescence quench; iodide control reads 0, buffer control 100; ratio percent, % at 10 µM; 2,300 tested, under 10 active;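 active means duplicate-mean ratio percent above the mean of iodide-only control wells, which defines zero, plus 5 of their SD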;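 further: higher percent means stronger block of ClC-1 iodide influx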
# Numbers stand for hits; . = inactive; / = not tested or not shown.
SMILES,CHT inh,ANO1 block,Rce1 inhib,TMEM16A act,Kir21 inh,CHT allo act,TMEM16A reconf,HEK293 Ca mobil,Parental YFP cnt,ClC-1 inh
COc1ccc(C(=O)c2c3ccc(C(F)(F)F)cc3[n+]([O-])n2CCCC(N)=O)cc1,.,.,.,.,.,.,/,/,/,/
Cc1nn(Cc2ccc(C(=O)Nc3nc4c(C)cccc4s3)o2)c(C)c1Br,.,100,.,.,.,.,.,.,.,.
CCC(C)Nc1nc(-c2cccc(OC)c2O)nc2ccccc12 (configuration not stated),.,100,.,.,.,.,28.5%,.,.,.
O=C(Nc1ccc(OCC(F)(F)C(F)F)c(C(F)(F)F)c1)c1ccccc1O,.,100,.,.,.,.,.,.,.,.
CCc1nnc(NC(=O)CSc2nnc(Cc3cc(=O)[nH]c(=O)[nH]3)n2-c2cccc(OC)c2)s1,.,.,.,.,.,.,/,/,/,/
CCCCN(C/C=C/c1ccccc1OC)Cc1ccccc1,.,.,.,.,.,.,/,/,/,/
COc1ccc2c(c1)cc(C(=O)N/N=C/c1c(O)c(C(=O)O)cc3ccccc13)n2C,.,.,.,.,.,.,.,.,.,.
CCOC(=O)C1CCCN(S(=O)(=O)c2ccc(S(=O)(=O)N(CC)CC)cc2)C1 (configuration not stated),.,25,.,.,.,.,.,.,.,.
COc1cccc(OC)c1C(=O)N1CCN(C(=O)c2ccc(-c3ccccc3)cc2)CC1,.,.,.,.,.,.,/,/,/,/
CCOC(=O)C1CCN(S(=O)(=O)C(F)(F)c2nc3ccccc3s2)CC1,.,100,.,.,.,.,30%,.,.,.
C#CCOCCOCCOCCNc1nc(N2CCN(C(=O)CCCCCCCCCCNC(=O)[C@H]([C@@H](C)CC)n3cc(CCCCN=C(N)N)nn3)CC2)nc(N2CCN(C(=O)CCCCCCCCCCNC(=O)[C@H]([C@@H](C)CC)n3cc(CCCCN=C(N)N)nn3)CC2)n1,.,.,/,/,/,.,/,/,/,/
Nc1[nH]c2cc([N+](=O)[O-])ccc2c1-c1ccccn1,.,.,.,.,.,.,21%,.,.,.
COC(=O)c1cc(COC(=O)CNC(=O)c2ccc(Br)cc2)oc1C,/,/,/,.,/,/,/,/,/,/
Cc1ccc(Nc2nc(-c3ccccc3)cs2)nc1,.,.,.,.,.,.,/,/,/,/
COn1c(=O)c(-c2cccs2)[n+]([O-])c2ccccc21,.,.,.,.,.,.,/,/,/,/
COc1ccc2oc(C(=O)Nc3ccc(S(=O)(=O)N(C)C4CCN(C)CC4)cc3)c(C)c2c1,.,.,.,.,.,.,/,/,/,/
CCC(=O)N1CCc2nc(-c3ccccc3)sc2C1,.,.,.,.,.,.,/,/,/,/
O=c1cc(C(F)(F)F)[nH]c2ccc(C(F)(F)F)cc12,.,100,.,.,.,.,33.5%,.,.,.
CCCCn1c(SCc2ccc(C(=O)OC)o2)nc2cc(S(N)(=O)=O)ccc21,.,25,.,.,.,.,18.5%,.,.,.
O=C(c1ccc(N2CCCS2(=O)=O)cc1)N1CCN(c2ccccc2)CC1,.,.,.,.,.,.,/,/,/,/
O=C(CSc1nc2ccccc2o1)Nc1ccc(N2CCOCC2)c(Cl)c1,.,100,.,.,.,.,24%,.,.,.
O=C(NCc1ccccn1)c1ccc(OC2CCN(Cc3ccc(CO)o3)CC2)cc1,.,.,.,.,.,.,/,/,/,/
CCC1SC2=NC(C)=C(C(=O)OCC(C)C)C(/C=C/c3ccccc3OC)N2C1=O (configuration not stated),.,100,.,.,.,.,.,.,.,.
CCOC(=O)Cc1csc(NC(=O)c2ccncc2)n1,.,100,.,.,.,.,19%,.,.,.
Cc1nn(C)c(C)c1CN(Cc1nc(CCC(C)C)no1)C(C)C,.,25,.,.,.,.,.,.,.,.
SMILES,CHT inh,ANO1 block,Rce1 inhib,TMEM16A act,Kir21 inh,CHT allo act,TMEM16A reconf,HEK293 Ca mobil,Parental YFP cnt,ClC-1 inh
C=CCn1c(SCC(=O)Nc2ccc3c(c2)OCO3)nnc1-c1ccccc1OC,.,.,.,.,.,.,/,/,/,/
COc1ccc(-c2csc3nc(C)n(-n4cccc4)c(=O)c23)cc1OC,.,.,/,.,.,.,/,/,/,/
COc1cc2c(C#N)c(N3CCOCC3)nc(N)c2c(N)n1,.,.,.,.,.,.,/,/,/,/
CCN1C=C(Cc2ccc(F)cc2)C2=C(C1)C(c1ccc(F)cc1)C(C#N)=C(N)O2 (configuration not stated),.,25,.,.,.,.,.,.,.,.
Cc1c(Cl)cccc1NC(=S)NNc1ncc(C(F)(F)F)cc1Cl,-5.3,25,.,.,.,.,40%,.,.,.
Cc1ccccc1NC(=O)c1ccccc1N(C)S(=O)(=O)c1ccccc1,.,.,.,.,.,.,/,/,/,/
COc1cccc2c(=O)c3ccoc3n(C)c12,.,.,.,.,.,.,/,/,/,/
CC(=O)NCCC(Cc1ccccc1)c1ccco1 (configuration not stated),.,100,.,.,.,.,.,.,.,.
O=C(Nc1nc(-c2ccc(-c3ccccc3)cc2)cs1)C1CCCO1 (configuration not stated),.,100,.,.,.,.,.,.,.,.
Cc1cc(C)c(S(=O)(=O)c2ccccc2C)c(SCC(C)C)n1,.,100,.,.,.,.,.,.,.,.
O=C(NC(Cc1ccccc1)C(=O)NCc1ccccn1)c1ccco1 (configuration not stated),.,25,.,.,.,.,.,.,.,.
CCCc1cc(C(=O)N2CCN(c3ccc(C(F)(F)F)cn3)CC2)sc1C,.,100,.,.,.,.,.,.,.,.
CN(CCOc1ccccc1)CC(=O)Nc1ccc([N+](=O)[O-])cc1Cl,.,25,.,.,.,.,19%,.,.,.
COc1ccc(C(CNC(=O)c2ccc3c(c2)OCCO3)N(C)C)cc1 (configuration not stated),.,.,.,.,.,.,/,/,/,/
Clc1ccc2[nH]c3c(N4CCC5(CC4)OCCO5)ncnc3c2c1,.,100,.,/,.,.,44.5%,.,.,.
c1ccc2c(c1)nc1n2CCN1CCNC1CCCCC1,.,.,.,.,.,.,/,/,/,/
